VACV Venus inh: vaccinia inhibition (Venus reporter); Potency, µM (highest dose often 36.5 µM), without a hit: at the top dose activity change, negative = inhibition, hits mostly inhibitors; Vaccinia virus Venus reporter expression, fluorescence; actives 0.46% (n = 330,000); AID 720580; calls by dose curve; tested in A549 cells; note: nearly all actives have a fitted effect of over 30% in size
FMDV inh: blocks foot and mouth disease virus | FMDV antiviral cell-based qHTS | Potency, µM (doses to about 57.9 µM), for the others: at the highest dose activity change, negative = inhibition, most hits filed as inhibitors | actives 1.2% (n = 410,000); calls by dose curve; tested in HEK293T cells; note: read-out not given here; nearly all actives have a fitted effect of over 45% in size
Lassa entry inh: Lassa virus entry inhibition | actives 1.2% (n = 300,000) | Potency, µM (highest dose often 37.9 µM), inactives show at the top dose activity change, negative = inhibition, usual class: inhibitors | Lassa virus pseudotype entry inhibition, cell reporter | AID 540256; calls by dose curve; tested in HEK293 cells; note: nearly all actives have a fitted effect of over 50% in size
Marburg entry inh: blocks Marburg virus binding to or entry into cells | actives 1.8% (n = 300,000) | Marburg virus pseudotyped entry inhibition, cell reporter | Potency, µM (highest dose often 37.8 µM), for inactives: top-dose activity change, negative = inhibition, most hits filed as inhibitors; calls by dose curve; tested in HEK293 cells
VACV mCherry inh: inhibitors of vaccinia virus infection (mCherry reporter signal) | Potency, µM (highest dose often 36.5 µM), for the others: at the top dose activity change, negative = inhibition, actives largely listed as inhibitors | actives 0.63% (n = 310,000) | Vaccinia virus mCherry reporter infection, fluorescence; calls by dose curve; tested in A549 cells; note: nearly all actives have a fitted effect of over 35% in size
The depositor's hits bear a star; i = inactive; ? = inconclusive; / = not tested or not shown; [ ] = remark or other dose. The list is not random: actives were taken first. Their share in the collection is about 3.2%. % is set by controls: 0 for no effect and ±100 for the full control effect; potency is the fitted concentration of half-maximal effect.

SMILES	VACV Venus inh	FMDV inh	Lassa entry inh	Marburg entry inh	VACV mCherry inh
C/C(=N\NC(=S)Nc1c(C)cccc1C)c1cc2ccccc2o1	?	-26%	?	?	7.1µM*
CSc1ccccc1NC(=O)CN(C)CC(=O)c1[nH]c(C)c(C(C)=O)c1C	-2%	35µM*	-26%	-1%	-17%
CCN(CC)c1ccc2c(c1)OC(N)=C(C#N)C2c1cccnc1 (stereo not given)	-13%	?	?	?	?
Cc1cc(SCC(=O)N/N=C/c2ccc(O)c(O)c2)nc2ccccc12	2%	3%	?	?	?
CCOC(=O)[C@]12Cc3cc(Cl)ccc3[C@H]1N(Cc1ccccc1)C(=O)c1ccccc12	-2%	?	/	/	?
CCOc1ccc(Nc2cc3n(c(=O)n2)CCc2cc(OC)c(OC)cc2-3)cc1	-23%	-8%	11µM*	-25%	-5%
Cc1ccc(C(c2nnnn2CCc2ccccc2)N2CCSCC2)cc1 (stereo not given)	-8%	19%	?	2.2µM*	-20%
Cc1ccc(S(=O)(=O)n2cc(CO)c3ccccc32)cc1	-3%	-22%	-14%[46.1 µM]	-26%[46.1 µM]	i
O=C1[C@@H]2[C@H]3[C@H](O)[C@H](O)CC(=NOC[C@@H](O)COCc4ccco4)[C@@H]3CC[C@H]2C(=O)N1C[C@@H]1CCCO1	/	/	/	-1%[14.2 µM]	/
OC(COc1ccc(CNCCc2ccccc2F)cc1)CN1CCCCC1 (stereo not given)	/	-10%	?	2.3µM*	/
CC12C=C(C=Cc3ccccc3)C(C)(C1)C(c1ccccc1)CC2=O (stereo not given)	/	/	/	-4%[14.2 µM]	/
CSc1ccc(Cn2c(C)c(C(=O)NCc3ccc(C(C)C)cc3)sc2=O)cc1	-9%	-30%	/	/	i
CCC1CSC(=Nc2ccc(C)cc2)N1C(=O)CN1C(=O)NC2(CCCC2)C1=O (stereo not given)	?	7%	10µM*	?	?
O=S(=O)(c1ccc2ccccc2c1)N(C[C@@H](O)CN1CCOCC1)c1ccccc1	/	/	/	19%	/
Oc1c(CN2CCCCC2)cc(COCc2ccccc2)c2cccnc12	?	-28%	2.2µM*	?	2.5µM*
Cc1cc(OCC(=O)OCC(=O)N2CCCc3ccccc32)ccc1Cl	-7%	-24%	/	/	-2%
C#CCCCO/N=C1/C[C@@H](O)[C@@H](O)[C@@H]2[C@@H]3C(=O)N(C(C)(C)C)C(=O)[C@H]3CC[C@H]12	/	/	/	12%[14.2 µM]	/
CCOC(=O)[C@]12Cc3ccccc3[C@H]1N(Cc1ccccc1)C(=O)c1cc(F)c(F)cc12	-13%	25µM*	/	/	-15%
CCN(CC)c1ccc2nc3ccccc3[n+](CC)c2c1	?	7.9µM*	?	?	50%
Cc1nc(N2CCN(C(=O)c3cccs3)CC2)c2c3c(sc2n1)CCCC3	?	25µM*	?	-3%[46.1 µM]	?
CC(C)(C)c1csc(NC(=O)CCS(=O)(=O)c2ccc(F)cc2)n1	7.9µM*	?	/	/	7.1µM*
CCCC(=O)Nc1ccc(C(=O)Nc2ccc([N+](=O)[O-])cc2OC)cc1	-22%	-20%	?	11%[46.1 µM]	i
CC(=O)NS(=O)(=O)c1ccc(NC(=O)C(Sc2ccccc2)c2ccccc2)cc1 (stereo not given)	1%	-22%	-2%	11%	/
CCOC(=S)SCC(=O)Nc1nccs1	-14%	22µM*	-12%	?	-3%
COc1cc(-c2cc(C)c3c(OC)ccc(OC)c3n2)cc2c1OCCN(Cc1cn(C)nc1C)C2	22%	-3%	/	/	12%
SMILES	VACV Venus inh	FMDV inh	Lassa entry inh	Marburg entry inh	VACV mCherry inh
CC1=CC(=O)C(C(C)C)=C/C1=N/OS(=O)(=O)c1ccccc1	/	25µM*	/	/	/
Cc1[nH]nc2c1[C@@H](CCc1ccccc1)C(C#N)=C(N)O2	/	/	/	3%	/
Cc1nc2cc(NC(=O)NC(C)(C)C)ccc2n1C	/	57%	/	/	/
CCN(CCCN(C)C)c1ccc(/C=C/c2ccnc3ccccc23)cc1	7%	/	/	/	-19%
CN(C)c1nc2c(N)ncnc2n1C1OC(CO)C(O)C1O (stereo not given)	-9%	-6%	0%	17%	-15%
COc1ccc(/C=N/NC(=O)c2cc(OC)c(OC)c(OC)c2)cc1CN1CCc2cc(OC)c(OC)cc2C1C (stereo not given)	-16%	-8%	-20%	14µM*	-11%
O=[N+]([O-])c1cccc(N/N=C/c2cc([N+](=O)[O-])ccc2O)c1	-24%	-27%	?	?	-22%
CCOCCCNCC(=O)NC1(C)C2CCC(C2)C1(C)C (stereo not given)	-4%	-15%	10%	-16%	-15%
CCc1cccc(NC(=O)Nc2ccc(Oc3ccc4nc(NC(=O)OC)[nH]c4c3)cc2)c1	/	/	13µM*	/	/
CC1(C)CC(=O)C2=C(C1)NC(Nc1nc3ccccc3o1)=NC2c1cccc(F)c1 (stereo not given)	2%	/	/	/	20%
C=CCn1c(Sc2ncc([N+](=O)[O-])s2)n[nH]c1=O	0%	?	?	?	-14%
Cc1ccnc2ccc(I)cc12	-9%	/	/	/	-20%
O=C1N=C2C=CC=CC2N1C1CCN(CCCC(c2ccc(F)cc2)c2ccc(F)cc2)CC1 (stereo not given)	/	/	/	-22%	/
NC(=O)CSc1nnc(-c2cc(-c3cccs3)nc3ccccc23)o1	1.6µM*	-12%	-25%	-19%	?
Cc1onc(-c2ccccc2)c1C(=O)NCCSCc1ccco1	-7%	0%	3%	?	i
Cc1cc(C)n(-c2ccc(C(=O)Nc3ccc(C)c(S(=O)(=O)N(C)C)c3)cc2)n1	?	16µM*	?	?	?
COc1ccc(COC(=O)C2=C(C)NC(=O)NC2c2ccc(O)c(OC)c2)cc1 (stereo not given)	-17%	/	?	-8%	i
O=C(C1CCN(S(=O)(=O)c2c(Cl)cccc2Cl)CC1)N1CCCCCCC1	-15%	-9%	-17%	-15%[46.1 µM]	-14%
Cc1cc(NC(=O)c2cccc(COc3ccc(Br)cc3)c2)no1	-25%	-25%	13µM*	7.3µM*	i
CC(=O)n1cc(N(C(=O)CCl)c2ccccc2)c2ccccc21	-12%	14µM*	?	?	-20%
COc1cccc(CN(C)Cc2cc(=O)oc3c(C)c(C)ccc23)c1	/	-27%	/	/	/
COc1cc(/C=N/NC(=Nc2ccc(C)cc2)c2nc3ccccc3s2)ccc1O	/	18µM*	13µM*	?	/
Cc1nc(N2CCCCC2)sc1C(=O)c1cccc([N+](=O)[O-])c1	-21%	-13%	-23%	-7%[46.1 µM]	-26%
COc1ccc(C(=O)NC(=S)NNC(=O)c2ccccc2O)cc1	?	10%	-4%	13µM*	13µM*
CCC(C)Oc1ccc(/C=C/c2[nH]c(=O)[nH]c(=O)c2[N+](=O)[O-])cc1OC (stereo not given)	-4%	32µM*	-10%[46.1 µM]	?	i
Cc1oc(-c2ccccc2NC(=O)c2ccccn2)nc1CNC(=O)c1ccc(Oc2ccccc2)o1	-6%	3%	/	/	-11%

Screening data (PubChem BioAssay)
